High-throughput results from PubChem.
Efa HMGR inh = inhibitors of class II HMG-CoA reductase from Enterococcus faecalis | purified E. faecalis HMGR, NADPH absorbance 340 nm kinetic | actives 0.41% (n = 190,000) | inhibition, % at 10 µM;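 active = inhibition above a set limit, the median over all tested compounds plus 3 SD, cut at about 9.5% in these data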;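 note: enzyme runs in reverse so mevalonate oxidation gives rising NADPH absorbance; 0% = complete reaction with DMSO and 100% = background rate lacking mevalonate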
Furin inhibitor = blocks human furin protease activity | purified furin, fluorogenic substrate cleavage | actives 0.061% (n = 220,000) | inhibition, % at 20 µM or 30 µM | AID 463115 | P09958; in the data active = inhibition above about 25%
pCIP destab = p/CIP protein destabilization | Q05BA5 | F442A p/CIP-EGFP cells, EGFP fluorescence, 16 h | actives 0.01% (n = 290,000) | decrease of EGFP signal, % at 10 µM | AID 1984;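 active = EGFP signal decrease of at least 30% at 10 µM or well 3 SD below plate mean, unless failing retest; inactive = the rest, including hits failing retest or dose response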
Tb hexokinase = blocks Trypanosoma brucei hexokinase 1 activity; recombinant TbHK1, G6PDH-coupled NADH A340; inhibition, % at 10 µM; actives 0.11% (n = 220,000);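 active = inhibition of 50% or more in the single-dose primary screen; inactive = inhibition below 50%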
p97 inhibitor = inhibitors of human p97 ATPase; inhibition, % at 8 µM; actives 0.42% (n = 220,000); P55072; recombinant p97 ATPase, Kinase-Glo ATP luminescence, 3 h; in the data active = inhibition above about 15%;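 note: 0% = DMSO vehicle and 100% = wells lacking enzyme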
Target sequence (P55072 whole entry, looked up): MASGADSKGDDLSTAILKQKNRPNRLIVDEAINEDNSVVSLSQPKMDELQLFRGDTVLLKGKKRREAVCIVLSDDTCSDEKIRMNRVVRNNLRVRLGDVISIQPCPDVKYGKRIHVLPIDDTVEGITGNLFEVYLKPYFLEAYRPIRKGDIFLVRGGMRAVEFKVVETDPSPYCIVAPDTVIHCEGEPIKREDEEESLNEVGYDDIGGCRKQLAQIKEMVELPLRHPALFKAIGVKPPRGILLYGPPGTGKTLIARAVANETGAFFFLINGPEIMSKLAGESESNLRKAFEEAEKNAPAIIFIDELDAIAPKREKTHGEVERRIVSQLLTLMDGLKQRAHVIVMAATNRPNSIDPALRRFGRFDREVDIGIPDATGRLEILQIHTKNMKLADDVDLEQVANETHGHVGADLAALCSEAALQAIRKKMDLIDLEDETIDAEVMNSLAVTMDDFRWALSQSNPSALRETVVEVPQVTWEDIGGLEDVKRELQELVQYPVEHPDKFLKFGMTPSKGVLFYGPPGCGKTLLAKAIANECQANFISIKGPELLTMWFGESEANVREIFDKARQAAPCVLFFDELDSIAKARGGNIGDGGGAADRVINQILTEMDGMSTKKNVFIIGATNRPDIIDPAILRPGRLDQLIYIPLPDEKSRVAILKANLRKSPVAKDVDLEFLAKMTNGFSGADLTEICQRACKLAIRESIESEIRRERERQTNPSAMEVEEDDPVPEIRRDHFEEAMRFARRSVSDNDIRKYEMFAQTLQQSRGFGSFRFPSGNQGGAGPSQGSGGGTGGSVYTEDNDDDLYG
DTT redox prof = compounds producing H2O2 with reducing agent – biochemical, NIH compound library profiling, artefact control for MLSCN library redox annotation, primary screen; DTT-dependent redox cycling H2O2, phenol red/HRP absorbance; 100% = 100 µM peroxide control, 0% = buffer; activation, % at 10 µM; actives 0.03% (n = 200,000); AID 878;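 active = activation of at least 50% relative to the plate's high and low controls in the primary single-dose screen; inactive = activation below 50%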;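 note: compound incubated with DTT at 0.8 mM final as the reducing agent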
p97 inh conf = confirmation of human p97 ATPase inhibitors | shares compounds with p97 inhibitor | recombinant p97 ATPase, Kinase-Glo ATP luminescence | inhibition, % at 8 µM | actives 44% (n = 760);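 active = percent inhibition of p97 ATPase above a set limit, the primary screen's mean plus 3 SD, cut at about 15% in these data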;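 note: 0% = DMSO wells and 100% = wells lacking p97 protein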
The depositor's hits bear a star. Sampled rows, rich in hits. Any-hit rate of the full collection: about 0.74%.

What do the screens show for `C=CCNC(=S)Nc1ccc2nsnc2c1`?
Efa HMGR inh: -1; Furin inhibitor: -9; pCIP destab: -2; Tb hexokinase: -18; p97 inhibitor: 29*; DTT redox prof: 0; p97 inh conf: 1

Results for COc1cccc(CC(=S)N2CCOCC2)c1 ?
Efa HMGR inh: -2; Furin inhibitor: -5; pCIP destab: -8; Tb hexokinase: 34; p97 inhibitor: 16*; DTT redox prof: 0; p97 inh conf: 8

Results for O=c1/c(=C/c2ccccn2)sc2nc3ccccc3n12 ?
Efa HMGR inh: -2; Furin inhibitor: -8; pCIP destab: -40; Tb hexokinase: 1; p97 inhibitor: 4; DTT redox prof: 0

What do the screens show for `Cc1cc(C(=O)N/N=C/c2cc(Br)ccc2OC(=O)c2ccccc2Cl)n[nH]1`?
Efa HMGR inh: -3; Furin inhibitor: -18; pCIP destab: 11; Tb hexokinase: -6; p97 inhibitor: 18*; DTT redox prof: 0; p97 inh conf: 35*

What do the screens show for `CC(=O)C1=C(C)OC(N)=C(C#N)C1c1ccco1` (stereo not drawn)?
Efa HMGR inh: -2; Furin inhibitor: -6; pCIP destab: -25; Tb hexokinase: -26; p97 inhibitor: -2; DTT redox prof: 1

How did COC(=O)c1nc(NC2=NCCCCC2)n[nH]1 do in these assays?
Efa HMGR inh: 4; Furin inhibitor: -22; pCIP destab: 7; Tb hexokinase: -10; p97 inhibitor: -9; DTT redox prof: 0

Results for CCCCCCCCCCCCCCCC[n+]1ccc(/C=N/O)cc1 ?
Efa HMGR inh: -1; Furin inhibitor: -15; pCIP destab: -4; Tb hexokinase: 47; p97 inhibitor: 5; DTT redox prof: 0

How did O=C(CSc1nc2ccccc2s1)c1ccc(O)cc1O do in these assays?
pCIP destab: -4

Results for CC1=NN(c2ccccc2)C(=O)/C1=C\c1ccc(Oc2ccc([N+](=O)[O-])cc2[N+](=O)[O-])cc1 ?
Efa HMGR inh: -6; Furin inhibitor: -11; pCIP destab: 4; Tb hexokinase: -9; p97 inhibitor: 23*; DTT redox prof: 1; p97 inh conf: 9

How did CCN(C(=O)COC(=O)c1c(C)c(-c2ccccc2)nc2ccccc12)C1CCS(=O)(=O)C1 (stereo not drawn) do in these assays?
Furin inhibitor: -23; pCIP destab: 6; Tb hexokinase: -15; p97 inhibitor: 2

What do the screens show for `CC(C)C(C(=O)O)N1C(=O)/C(=C/C=C/c2ccco2)SC1=S` (stereo not drawn)?
Efa HMGR inh: 11*; Furin inhibitor: -3; pCIP destab: -24; Tb hexokinase: 38; p97 inhibitor: 19*; DTT redox prof: 2; p97 inh conf: 7

How did CC(C)C(C(=O)O)N1C(=O)/C(=C/c2cccn2C)SC1=S (stereo not drawn) do in these assays?
Efa HMGR inh: 1; Furin inhibitor: 13; pCIP destab: -20; Tb hexokinase: 8; p97 inhibitor: -1; DTT redox prof: 0

Results for CCOC(=O)c1ccc(N(C(=O)c2cnccn2)C(C(=O)NC2CCCCC2)c2cn(C)nc2C)cc1 (stereo not drawn) ?
Efa HMGR inh: 15*; Furin inhibitor: -15; pCIP destab: 1; Tb hexokinase: -3; p97 inhibitor: 22*; DTT redox prof: 2; p97 inh conf: 9

What do the screens show for `Cc1cc(C)c2c(N)c(-c3nc4ccccc4[nH]3)sc2n1`?
Efa HMGR inh: -1; Furin inhibitor: -14; pCIP destab: 1; Tb hexokinase: -3; p97 inhibitor: 9; DTT redox prof: 2

How did Cc1ccc(C)c(SCC(=O)OC/C(O)=C(\C#N)c2nc3ccccc3[nH]2)c1 do in these assays?
Efa HMGR inh: -4; Furin inhibitor: -10; pCIP destab: 0; Tb hexokinase: -3; p97 inhibitor: 18*; DTT redox prof: 0; p97 inh conf: 40*

Results for Cc1ccccc1NC(=O)C(Cl)=C(Cl)Cl ?
Efa HMGR inh: -1; Furin inhibitor: -4; pCIP destab: -3; Tb hexokinase: 1; p97 inhibitor: 27*; DTT redox prof: -2; p97 inh conf: 36*

How did O=C1COc2ccc(S(=O)(=O)N3CCC(C(=O)NCc4ccccc4)CC3)cc2N1 do in these assays?
pCIP destab: -12

How did Cc1cn2nc(N)c3ccccc3c2n1 do in these assays?
Efa HMGR inh: -3; Furin inhibitor: -16; pCIP destab: -1; Tb hexokinase: -7; p97 inhibitor: 6; DTT redox prof: 0

How did N#C/C(=C(/O)CCl)c1nc2ccccc2[nH]1 do in these assays?
Efa HMGR inh: 1; Furin inhibitor: -10; pCIP destab: 2; Tb hexokinase: -1; p97 inhibitor: 38*; DTT redox prof: -1; p97 inh conf: 30*

How did Oc1ccc(N=Cc2ccc(O)c(O)c2)cc1 do in these assays?
Efa HMGR inh: 3; Furin inhibitor: -11; pCIP destab: -21; Tb hexokinase: -18; p97 inhibitor: 21*; DTT redox prof: 0; p97 inh conf: 13

What do the screens show for `Nc1ccc(N2CCOCC2)c2nonc12`?
Efa HMGR inh: -9; Furin inhibitor: -12; pCIP destab: -5; Tb hexokinase: -4; p97 inhibitor: 47*; DTT redox prof: -1; p97 inh conf: 2

How did CC(C)OCCCNC(=O)C(C)Oc1ccccc1 (stereo not drawn) do in these assays?
Efa HMGR inh: -1; Furin inhibitor: -14; pCIP destab: 0; Tb hexokinase: -7; p97 inhibitor: -1; DTT redox prof: 0

What do the screens show for `Cc1cc(NS(=O)(=O)c2ccc(NC(=O)/C=C/c3cccc(Cl)c3)cc2)no1`?
pCIP destab: -31

How did CSC1=NCCN1C(=O)c1ccc(C)cc1 do in these assays?
Efa HMGR inh: -3; Furin inhibitor: -26; pCIP destab: -13; Tb hexokinase: -5; p97 inhibitor: 4; DTT redox prof: 0

Results for Fc1ccccc1-c1nc(NCc2ccco2)c2ccccc2n1 ?
Efa HMGR inh: -2; Furin inhibitor: -22; pCIP destab: 2; Tb hexokinase: 5; p97 inhibitor: 22*; DTT redox prof: 0; p97 inh conf: 28*

What do the screens show for `O=Cc1ccc(OCc2cccc(C(F)(F)F)c2)cc1O`?
Efa HMGR inh: 0; Furin inhibitor: -15; pCIP destab: 0; Tb hexokinase: -1; p97 inhibitor: 15*; DTT redox prof: -2; p97 inh conf: 19*

How did O=C1NCCCCC1NC1CC(=O)N(c2ccccc2)C1=O (stereo not drawn) do in these assays?
Efa HMGR inh: -3; Furin inhibitor: -16; pCIP destab: 7; Tb hexokinase: 5; p97 inhibitor: 17*; DTT redox prof: -1; p97 inh conf: 9

Results for O=C1/C(=C/c2ccco2)SC(=S)N1c1cccnc1 ?
Furin inhibitor: -15; pCIP destab: -2; Tb hexokinase: 16; p97 inhibitor: 18*; p97 inh conf: 14

How did C[n+]1cccc2cccc([O-])c21 do in these assays?
Furin inhibitor: -30; pCIP destab: 0; Tb hexokinase: -4; p97 inhibitor: 37*; p97 inh conf: 20*
